Assay outcomes: PubChem BioAssay, Johns Hopkins Ion Channel Center
KCNQ2 inh: KCNQ2 (rat) channel inhibition | O88943 | CHO-K1 KCNQ2, FluxOR thallium flux, 20 min; active compounds read low | B-score at 10 µM | hit rate 1.1% among 310,000 | AID 2156;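 active = fluorescence ratio B-score at most minus 3 library SDs, with starting brightness B-score within 2 library SDs, cut at about -5.5 in these data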
KCNQ2 pot: KCNQ2 (rat) channel potentiation | CHO-K1 KCNQ2, FluxOR thallium flux fluorescence; active compounds read high | B-score at 10 µM | hit rate 0.54% among 310,000 | AID 2239;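 active = fluorescence ratio B-score at least 3 SD of library B-scores, with initial fluorescence B-score within 3 of them, cut at about 5.3 in these data; same plate scores as AID 2156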;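 also: B-score of peak minus minimum over baseline fluorescence ratio after K+ and Tl+ stimulus; positive B-score means potentiation of KCNQ2 with more thallium influx and brighter signal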
Kir21 confirm: confirmation of mouse Kir2.1 potassium channel inhibitors; shares compounds with KCNQ2 pot; Kir2.1-expressing cells, FluxOR thallium flux fluorescence; active compounds read low; Tl flux remaining, % of negative control (active compounds read low), % at 10 µM; hit rate 41% among 2,300;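 active = Primary-screen hit whose thallium flux fell at least 3 control SD below untreated wells in both duplicates, with normal baseline fluorescence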;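 also: 0% = blank wells without stimulus and 100% = stimulated no-compound controls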
HEK293 Tl flux: parental HEK293 activity in Kir2.1 inhibitor counter-screen; shares compounds with KCNQ2 pot; parental HEK293 cells, FluxOR thallium flux fluorescence; 0% = unstimulated blank wells; FluxOR signal as % of negative control (100 = no effect), % at 10 µM; hit rate 19% among 2,300; AID 2105;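 active = dye signal at least 3 control SD above or below untreated wells in both duplicates, raw fluorescence within 3, either direction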;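 also: percent is based on the flux ratio of peak minus minimum fluorescence over baseline F0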
CHO-K1 ctr: alters thallium flux in parental CHO-K1 cells, KCNQ2 counter-screen. shares compounds with KCNQ2 pot. FluxOR thallium flux fluorescence; zero = vehicle mean+3SD, 100% = vehicle-minus-blank window. activity increase over 3SD of controls, % at 10 µM. hit rate 43% among 1,200;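 active = signal rise of at least 3 SD above the untreated control mean, in both duplicate wells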;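 also: counter screen of KCNQ2 potentiator hits so any rise reflects channel-independent effects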
KCNQ1 sel pot: human KCNQ1 counter-target activity of KCNQ2 potentiators; shares compounds with KCNQ2 pot; CHO KCNQ1 stable, FluxOR thallium flux fluorescence; beyond 3SD, as % of vehicle-control signal; activation over 3SD threshold, % at 10 µM; hit rate 28% among 1,200;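 active = fluorescence ratio rise of at least 3 SD of vehicle wells above their mean, in both replicate wells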;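 also: 0% = vehicle mean plus 3 SD and 100% = vehicle minus unstimulated blank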
KCNQ2 pot conf: confirmation of rat KCNQ2 potassium channel potentiators; shares compounds with KCNQ2 pot; CHO-KCNQ2 cells, FluxOR thallium flux fluorescence; potentiation, less the hit threshold, % at 10 µM; hit rate 68% among 1,200; AID 2287;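 active = fluorescence ratio rising 3 SD or more over the vehicle control mean in both replicates, plus primary screen hit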;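 also: peak minus minimum thallium fluorescence divided by baseline after K/Tl stimulus; 0% = vehicle mean plus 3 SD and 100% = vehicle minus unstimulated blank difference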
Kir2-1 sel: mouse Kir2.1 off-target activity of KCNQ2 potentiators; hit rate 2% among 1,200; HEK293 Kir2.1, FluxOR thallium flux fluorescence; shares compounds with KCNQ2 pot; AID 2345; activity over 3SD threshold, % at 10 µM;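 active = fluorescence ratio rise of at least 3 SD above the vehicle-control mean, seen in both replicates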;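 also: 0% = vehicle mean plus 3 SD and 100% = vehicle minus no-stimulus blank window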
KCNQ2 W236L MoA: rat KCNQ2 W236L mutant potentiation by KCNQ2 potentiators; CHO KCNQ2-W236L, automated patch clamp current; hit rate 10% among 940; current increase over 3SD of negative controls (%), active compounds read high, % at 25 µM; shares compounds with KCNQ2 pot;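 active = current increase at least 3 SD of the untreated controls above them in both duplicate recordings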
An asterisk follows results filed as active; i = inactive; · = not tested or not shown. A selection: hits, their analogues and other compounds. The true share with any hit is near 1.6%.

SMILES	KCNQ2 inh	KCNQ2 pot	Kir21 confirm	HEK293 Tl flux	others
CCOC(=O)c1nc2c(ccc3ccccc32)cc1C	i	·	·	·
Cc1onc(-c2c(Cl)cccc2Cl)c1C(=O)N1CCOCC1	i	0.75	·	·
CC(C)n1c2ccccc2c2cc([N+](=O)[O-])ccc21	i	0.71	·	·
Cc1ccc(C(=O)Nc2cccc(C(=O)N3CCOCC3)c2)cc1Cl	i	2.77	·	·
CCSc1nc2c(sc3ccccc32)c(=O)n1C(C)C	i	6.03*	i	243.5%*	CHO-K1 ctr=29.2*;KCNQ1 sel pot=1.2*;KCNQ2 pot conf=24.9*;Kir2-1 sel=-33.6;KCNQ2 W236L MoA=i
CCCCn1c(N)c(N(CC(C)C)C(=O)CCCc2nc3ccccc3c(=O)[nH]2)c(=O)[nH]c1=O	i	·	·	·
N#C/C(=C\c1cccc(Br)c1)C(=O)N1CCCCC1	-8.53*	-8.53	45.0%*	i
C=C(C)c1cccc(C(C)(C)NC(=O)NC2CCN(Cc3ccccc3)CC2)c1	i	2.27	·	·
COC(=O)c1ccccc1S(=O)(=O)N1CCC(NC(=O)C(Cc2cccc(OC)c2OC)NC(C)=O)CC1 (configuration not stated)	i	·	·	·
COc1ccc(S(=O)(=O)Nc2c(O)ccc3ccccc23)cc1OC	i	8.01*	i	i	CHO-K1 ctr=28.6*;KCNQ1 sel pot=1.9*;KCNQ2 pot conf=23.1*;Kir2-1 sel=-49.9;KCNQ2 W236L MoA=i
CCCCC(=O)Nc1c(C)cc(C)cc1Cl	i	12.1*	i	i	CHO-K1 ctr=-24.9;KCNQ1 sel pot=-13.6;KCNQ2 pot conf=53.2*;Kir2-1 sel=-33.9;KCNQ2 W236L MoA=i
O=C(NC(NC(=S)Nc1cccc(Cl)c1)C(Cl)(Cl)Cl)OCc1ccccc1 (configuration not stated)	i	1.45	·	·
COc1ccccc1C1(CC(=O)O)CCOC(C(C)C)C1 (configuration not stated)	i	·	·	·
Cc1ccc(C)c(OCC(O)CN2CCC(Cc3ccccc3)CC2)c1 (configuration not stated)	i	·	49.0%*	i
CN(CC(=O)NCCc1ccc(F)cc1)Cc1cccc(Cl)c1	i	·	45.0%*	i
O=C(COc1cccc2cccnc12)N/N=C/c1ccc(O)cc1	i	0.71	·	·
COc1ccc(CC(=O)Nc2ccccc2N2CCCCC2)cc1OC	i	·	i	77.5%*
O=C(c1ccco1)N(CCC(c1ccccc1)c1ccco1)Cc1ccco1 (configuration not stated)	-6.76*	-6.76	72.0%*	i
CCOC(=O)Cc1csc(NS(=O)(=O)c2ccc(OC)cc2)n1	i	1.13	·	·
Cc1cc(NC(=O)CSc2nc3cc(C)c(C)cc3cc2C)no1	i	0.22	·	·
Fc1ccc(COc2ccc(/C=N/n3cnnc3)cc2)cc1	i	·	·	·
O=C(Cc1ccc(Cl)cc1)NCc1ccccc1Cl	i	·	·	·
CC(=O)c1cccc(NC(=O)NCc2ccc3c(c2)OCO3)c1	i	2.12	·	·
CCCCCCCCC[n+]1cccc2c3ccccc3ccc21	i	·	6.5%*	i
Cc1ccc(CNCCCSc2nc(C)cc(C)n2)cc1	i	·	·	·
CC(=O)/C(C#N)=C1\NC(=O)C(Cc2ccc(F)cc2)S1 (configuration not stated)	i	0.65	·	·
CN(CC(=O)Nc1ccccc1N1CCCC1)S(=O)(=O)c1ccc(F)cc1	i	0.41	·	·
